Source: PubChem BioAssay AID1159580 (chemical genetic matrix, 2015)
“And” between values parts separate entries of the source, which are not always exact repeats. Identical values can stand only once. The whole screen tested about 5,500 compounds, of which about 2,000 (36%) were called active. Not shown: some 18% with an inconclusive outcome. No stated cut-off is given here; in the data, active means normalized growth mostly below about 0.91 (no sharp cut-off); inconclusive means no clear call, values can overlap the other calls; inactive means mostly above about 0.92. Some of the results follow.

Test: chemical genetic growth profiling, strain panel (AID 1159580);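 further: tested at 20 µM; growth read once vehicle control cultures reached saturation at 30 °C; 1 = growth at the plate median or of vehicle wells; lower values mean less growth of the strain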
Details: S. cerevisiae deletion strains, growth OD

Measured: normalized growth

O=C(Oc1ccccc1C(=O)O)c1ccccc1O
inactive: locus YAL013W, strain DEP1, active compounds read low 0.985 | locus YAL021C, strain ccr4, active compounds read low 1 | locus YAL026C, strain drs2, active compounds read low 0.982 | locus YAL030W, strain snc1, active compounds read low 0.979 | locus YBL061C, strain skt5, active compounds read low 0.973 | locus YBR009C, strain hhf1, active compounds read low 1.01 | locus YBR021W, strain FUR4, active compounds read low 1 | locus YBR023C, strain chs3, active compounds read low 1 | locus YBR171W, strain sec66, active compounds read low 0.941 | locus YBR229C, strain ROT2, active compounds read low 0.955 | locus YBR231C, strain swc5, active compounds read low 0.984 | locus YBR279W, strain paf1, active compounds read low 1 | locus YCL011C, strain gbp2, active compounds read low 0.975 | locus YCL016C, strain dcc1, active compounds read low 1 | locus YCL029C, strain bik1, active compounds read low 0.985 | locus YCL069W, strain vba3, active compounds read low 0.986 | locus YCR088W, strain abp1, active compounds read low 0.972 | locus YDL005C, strain med2, active compounds read low 0.944 | locus YDL035C, strain GPR1, active compounds read low 0.964 | locus YDL040C, strain nat1, active compounds read low 0.982 | locus YDL074C, strain BRE1, active compounds read low 0.974 | locus YDL101C, strain DUN1, active compounds read low 0.98 | locus YDL185W, strain tfp1, active compounds read low 0.961 | locus YDL192W, strain arf1, active compounds read low 0.977 | locus YDR001C, strain nth1, active compounds read low 0.953 | locus YDR069C, strain doa4, active compounds read low 0.971 | locus YDR101C, strain arx1, active compounds read low 0.944 | locus YDR137W, strain rgp1, active compounds read low 0.972 | locus YDR159W, strain sac3, active compounds read low 0.978 | locus YDR162C, strain NBP2, active compounds read low 0.97 | locus YDR195W, strain ref2 0.897 | locus YDR297W, strain sur2, active compounds read low 0.997 | locus YDR318W, strain mcm21, active compounds read low 1 | locus YDR334W, strain swr1, active compounds read low 0.942 | locus YDR335W, strain msn5, active compounds read low 0.975 | locus YDR388W, active compounds read low 0.976 | locus YDR392W, strain spt3, active compounds read low 1 | locus YDR502C, strain sam2, active compounds read low 0.996 | locus YEL003W, strain gim4, active compounds read low 0.979 | locus YEL037C, strain rad23, active compounds read low 0.965 | locus YEL061C, strain CIN8 (second series), active compounds read low 0.978 | locus YEL061C, strain CIN8, active compounds read low 0.984 | locus YER015W, strain faa2, active compounds read low 0.989 | locus YER016W, strain bim1, active compounds read low 1 | locus YER110C, active compounds read low 0.983 | locus YER111C, strain swi4, active compounds read low 0.95 | locus YER155C, strain BEM2 (second series), active compounds read low 0.99 | locus YER155C, strain BEM2, active compounds read low 0.997 | locus YER167W, strain BCK2, active compounds read low 1 | locus YFR010W, strain ubp6, active compounds read low 0.966 | locus YGL078C, strain dbp3, active compounds read low 1.01 | locus YGL086W, strain mad1, active compounds read low 0.976 | locus YGL167C, strain pmr1, active compounds read low 0.937 | locus YGL173C, strain kem1, active compounds read low 0.979 | locus YGL227W, strain vid30, active compounds read low 0.98 | locus YGL240W, strain doc1, active compounds read low 0.985 | locus YGL248W, strain PDE1, active compounds read low 0.99 | locus YGL253W, strain hxk2, active compounds read low 0.968 | locus YGR135W, strain pre9, active compounds read low 1.06 | locus YGR252W, strain gcn5, active compounds read low 1.09 | locus YHR013C, strain ard1, active compounds read low 0.963 | locus YHR027C, strain rpn1, active compounds read low 0.985 | locus YHR030C, strain SLT2, active compounds read low 0.977 and 1 | locus YHR079C, strain IRE1 (second series), active compounds read low 0.98 | locus YHR079C, strain IRE1, active compounds read low 0.987 | locus YHR094C, strain hxt1, active compounds read low 0.977 | locus YHR129C, strain ARP1, active compounds read low 0.955 | locus YHR142W, strain chs7, active compounds read low 0.982 | locus YHR200W, strain rpn10, active compounds read low 0.987 | locus YIL066C, strain RNR3, active compounds read low 0.971 | locus YIL073C, strain SPO22, active compounds read low 1.03 | locus YIL125W, strain kgd1, active compounds read low 0.992 | locus YIR030C, strain dcg1, active compounds read low 0.992 | locus YJL092W, strain hpr5, active compounds read low 0.961 | locus YJL095W, strain BCK1 (second series), active compounds read low 0.972 | locus YJL095W, strain BCK1, active compounds read low 1.02 and 0.96 | locus YJL115W, strain asf1, active compounds read low 0.956 | locus YJL129C, strain trk1, active compounds read low 0.955 | locus YJL134W, strain LCB3, active compounds read low 0.985 | locus YJL154C, strain vps35, active compounds read low 0.933 | locus YJL164C, strain tpk1, active compounds read low 1.01 | locus YJL166W, strain qcr8, active compounds read low 0.964 | locus YJL168C, strain set2, active compounds read low 0.988 | locus YJL187C, strain SWE1 (second series), active compounds read low 0.966 | locus YJR043C, strain POL32, active compounds read low 0.975 | locus YJR066W, strain TOR1, active compounds read low 0.937 | locus YJR075W, strain HOC1, active compounds read low 0.978 | locus YKL009W, strain mrt4, active compounds read low 0.971 | locus YKL068W, active compounds read low 0.978 | locus YKL085W, strain MDH1 (second series), active compounds read low 0.998 | locus YKL085W, strain MDH1, active compounds read low 0.998 | locus YKL160W, strain elf1, active compounds read low 0.969 | locus YKR001C, strain vps1, active compounds read low 0.986 | locus YKR026C, strain gcn3, active compounds read low 0.923 | locus YKR091W, strain srl3, active compounds read low 0.984 | locus YLL001W, strain dnm1, active compounds read low 0.944 | locus YLL026W, active compounds read low 1 | locus YLL041C, strain sdh2, active compounds read low 0.968 | locus YLR027C, strain aat2, active compounds read low 0.984 | locus YLR039C, strain RIC1, active compounds read low 0.991 | locus YLR058C, strain SHM2, active compounds read low 0.971 | locus YLR102C, strain apc9, active compounds read low 0.993 | locus YLR113W, strain HOG1, active compounds read low 0.906 | locus YLR221C, strain rsa3, active compounds read low 1 | locus YLR258W, strain gsy2, active compounds read low 0.974 | locus YLR262C, strain YPT6 (second series), active compounds read low 0.925 | locus YLR262C, strain YPT6, active compounds read low 0.908 | locus YLR268W, strain sec22, active compounds read low 0.978 | locus YLR320W, strain mms22, active compounds read low 1 | locus YLR330W, strain CHS5, active compounds read low 0.988 | locus YLR342W, strain FKS1 (second series), active compounds read low 1 | locus YLR342W, strain FKS1, active compounds read low 0.979 | locus YLR357W, strain rsc2, active compounds read low 0.958 | locus YLR370C, strain arc18, active compounds read low 0.986 | locus YLR371W, strain rom2, active compounds read low 0.998 | locus YLR384C, strain iki3, active compounds read low 0.967 | locus YLR418C, strain cdc73, active compounds read low 1.03 | locus YML016C, strain PPZ1, active compounds read low 0.987 | locus YML032C, strain rad52, active compounds read low 0.976 | locus YML120C, strain ndi1, active compounds read low 0.967 | locus YML124C, strain tub3, active compounds read low 0.992 | locus YMR058W, strain fet3, active compounds read low 0.995 | locus YMR078C, strain ctf18, active compounds read low 0.988 | locus YMR125W, strain sto1, active compounds read low 0.93 | locus YMR129W, active compounds read low 0.968 | locus YMR205C, strain PFK2, active compounds read low 0.96 | locus YMR223W, strain ubp8, active compounds read low 1.02 | locus YMR231W, strain pep5, active compounds read low 0.956 | locus YMR307W, strain GAS1, active compounds read low 0.999 | locus YNL067W, strain RPL9B, active compounds read low 0.98 | locus YNL071W, strain lat1, active compounds read low 0.971 | locus YNL153C, strain GIM3, active compounds read low 0.982 | locus YNL183C, strain NPR1, active compounds read low 0.921 | locus YNL209W, strain ssb2, active compounds read low 0.981 | locus YNL233W, strain BNI4, active compounds read low 0.988 | locus YNL248C, strain rpa49, active compounds read low 0.997 | locus YNL250W, strain rad50, active compounds read low 0.995 | locus YNL271C, strain bni1, active compounds read low 0.993 | locus YNL298W, strain CLA4, active compounds read low 1.01 | locus YNL307C, strain MCK1, active compounds read low 0.986 | locus YNL322C, strain KRE1 (second series), active compounds read low 0.963 | locus YNR049C, strain mso1, active compounds read low 0.967 | locus YNR052C, strain pop2, active compounds read low 0.988 | locus YOL006C, strain TOP1, active compounds read low 1.02 | locus YOL012C, strain htz1 0.938 | locus YOL147C, strain pex11, active compounds read low 0.993 | locus YOR001W, strain rrp6, active compounds read low 0.984 | locus YOR061W, strain CKA2, active compounds read low 0.972 | locus YOR069W, strain VPS5, active compounds read low 0.986 | locus YOR070C, strain gyp1, active compounds read low 0.994 | locus YOR080W, strain dia2, active compounds read low 0.963 | locus YOR083W, strain WHI5, active compounds read low 0.996 | locus YOR106W, strain vam3, active compounds read low 0.958 | locus YOR136W, strain idh2, active compounds read low 0.982 | locus YOR144C, strain elg1, active compounds read low 0.984 | locus YOR184W, strain ser1, active compounds read low 0.986 | locus YOR231W, strain MKK1, active compounds read low 0.959 | locus YOR265W, strain rbl2, active compounds read low 0.98 | locus YOR270C, strain vph1, active compounds read low 0.931 | locus YOR290C, strain snf2, active compounds read low 1 | locus YOR316C, strain cot1, active compounds read low 0.97 | locus YPL051W, strain arl3, active compounds read low 0.993 | locus YPL055C, strain LGE1, active compounds read low 0.992 | locus YPL078C, strain atp4, active compounds read low 0.962 | locus YPL106C, strain sse1, active compounds read low 0.99 | locus YPL240C, strain hsp82, active compounds read low 0.982 | locus YPL256C, strain CLN2, active compounds read low 0.98 | locus YPR119W, strain clb2, active compounds read low 0.985 | locus YPR141C, strain kar3, active compounds read low 0.979 | locus YPR163C, strain tif3, active compounds read low 0.986 | locus YPR167C, strain met16, active compounds read low 0.998 | strain wtn01, active compounds read low 1.02
